Compound activity (PubChem)
TDP1 cell CPT: DT40-hTDP1 cell growth loss with CPT; chicken DT40 Tdp1-/-;hTDP1 cells + 20 nM CPT, ATP luminescence, 48 h; Potency, µM (top dose mostly 46.2 µM), most hits filed as inhibitors; actives 12% (n = 420,000); AID 686979; further: nearly all actives have a fitted effect of over 55% in size
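Chicken DT40 Tdp1-/- cells complemented with human TDP1, 400 cells/well, exposed to compounds plus 20 nM camptothecin for at least 48 h at 37 C; viability read as ATP content by CellTiter-Glo luminescence.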
IL-1B inflam inh: inflammasome signaling inhibition, IL-1 beta readout. THP-1 LPS/ATP IL-1B secretion, AlphaLISA, 16 h; hits give low values. activity change, % at 57.5 µM. actives 4.7% (n = 360,000). AID 743279; in the data active means activity change below about -50%; inconclusive means mostly about -30% to -49%
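Secreted IL-1B measured by AlphaLISA bead assay after 16 h compound exposure of THP-1 cells; compounds (final up to 57.5 uM) added 1 h before LPS (250 ng/mL) and ATP (1.25 mM) stimulation; lower signal means less secretion.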
TGFb inhibitor: blocks TGF-b signaling; HepG2 CAGA-GFP TGF-b/SMAD3 reporter, GFP fluorescence, 18 h; TGF-beta stimulated, 500 pg/mL final; Potency, µM (series often up to 46.1 µM), hits mostly inhibitors; actives 1.2% (n = 410,000); AID 588855; further: nearly all actives have a fitted effect of over 65% in size
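HEPG2 CAGA-GFP reporter cells (1000/well, DMEM with 1% FBS) received compounds, then recombinant TGF-beta at 500 pg/mL final for 18 hours at 37 degrees C. Per-cell GFP summed per well was normalised to unstimulated and stimulated DMSO controls before curve fitting.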
DT40 TDP1 no CPT: qHTS for Inhibitors of human tyrosyl-DNA phosphodiesterase 1 (TDP1): qHTS in cells in absence of CPT; DT40 Tdp1-/- hTDP1 cells, no CPT, ATP luminescence, 48 h; Potency, µM (doses to about 46.2 µM), most hits filed as inhibitors; actives 15% (n = 420,000); AID 686978, 2013; further: nearly all actives have a fitted effect of over 55% in size
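Readout: luminescence from CellTiter-Glo after 30 min in the dark at RT. Cells: DT40 Tdp1-/- with stable hTDP1, 400/well. Exposure: compounds alone, ≥48 hr, 37 °C.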
HepG2 viability: HepG2 cytotoxicity, counter-screen for TGF-b inhibitors; HepG2 CAGA-GFP viability, ATP luminescence, 18 h; actives 0.76% (n = 410,000); Potency, µM (top dose mostly 46.1 µM), usual class: cytotoxic; AID 588856
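HepG2 CAGA-GFP cells (1000/well, DMEM with 1% FBS) received compound, then TGF-beta at 500 pg/mL final, and were incubated 18 hours at 37 degrees C. Viability was read by CellTiter-Glo luminescence. Media-only wells were set as complete cell-killing and DMSO as no toxicity.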
ASM inhibitor: blocks human secretory acid sphingomyelinase | P17405 | placental ASM, HMU-PC fluorogenic substrate, 60 min | Potency, µM (titrated, usually from 57.5 µM), hits mostly inhibitors | actives 0.006% (n = 340,000)
Target sequence (P17405 47-631 limits assumed): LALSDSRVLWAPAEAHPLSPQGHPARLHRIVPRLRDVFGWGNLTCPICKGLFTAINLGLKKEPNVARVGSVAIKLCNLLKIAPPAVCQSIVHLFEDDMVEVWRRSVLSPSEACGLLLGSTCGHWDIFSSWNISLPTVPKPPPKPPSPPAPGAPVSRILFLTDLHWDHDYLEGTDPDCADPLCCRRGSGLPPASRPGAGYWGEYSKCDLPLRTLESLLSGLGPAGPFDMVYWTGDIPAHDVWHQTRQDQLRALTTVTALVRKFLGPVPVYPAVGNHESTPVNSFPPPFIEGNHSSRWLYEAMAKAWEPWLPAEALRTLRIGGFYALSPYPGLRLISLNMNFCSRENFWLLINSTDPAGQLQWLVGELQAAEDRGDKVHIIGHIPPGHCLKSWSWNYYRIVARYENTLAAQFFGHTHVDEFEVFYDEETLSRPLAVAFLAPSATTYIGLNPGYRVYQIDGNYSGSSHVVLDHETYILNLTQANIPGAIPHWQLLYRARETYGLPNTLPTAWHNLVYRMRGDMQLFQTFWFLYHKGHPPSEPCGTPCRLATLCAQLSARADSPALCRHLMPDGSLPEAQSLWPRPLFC
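Fluorescence read-out (Ex 386 nm, Em 447 nm) after stopping the reaction at pH 10. Enzyme: ASM from human placenta; substrate HMU-PC0, 9 uM final; 60 min, 37 °C. Compound preincubation 10 min, ambient temperature.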
A number is an active result; n = inactive; u = inconclusive; x = not tested or not shown; ! = not active in a repeat; [ ] = dose if it differs, or a comment. Rows were chosen to be rich in hits. Some 19% of all compounds tested hit in one or more screens of this group. Unless noted, the call rests on the fitted dose curve; in most records, active means well fitted curve in the direction sought with a large enough effect; inconclusive means small, poorly fitted or top-dose-only effect, or another doubt; inactive means no such curve, though single readings can be large; an effect the other way counts as inactive or inconclusive.

SMILES	TDP1 cell CPT	IL-1B inflam inh	TGFb inhibitor	DT40 TDP1 no CPT	HepG2 viability	ASM inhibitor
COC(=O)[C@@H]1N=C(c2ccc(OC)cc2)O[C@]12C(=O)N(Cc1ccc(OC)cc1)c1ccccc12	18µM	n	x	u	x	x
COC(=NC1CCCCC1)C(O)c1c[nH]c2ccccc12 (stereo unspecified)	n	n	n	n	n	n
CNc1ccc2oc(C[C@H]3O[C@]4(CC[C@H]3C)O[C@H]([C@H](C)C(=O)c3ccc[nH]3)[C@H](C)C[C@H]4C)nc2c1C(=O)O	1.5µM	x	x	1.1µM	x	x
Cc1ccc(N/N=C/C=C/c2ccco2)cc1	n	u	n	u	n	n
CC(=O)OC1C(=O)OCC23CCC4(C)OC4C2OC2CC(OC(=O)C=CC=CC(=O)OCCC1C)C3(C)C21CO1 (stereo unspecified)	0.15µM	-101	n	0.021µM	n	n
COc1cc2nc(CN3CC=C(c4ccccc4)CC3)[nH]c(=O)c2cc1OC	u	n	u	18µM	n	n
COC(=O)C1=C(c2cc3ccccc3o2)C[C@@H]2CC[C@H]1N2C(=O)N1CCCC1	u	n	u	16µM	n	n
CCCCCCC(=O)N/N=C/c1c(O)n(C(C)CC)c(=S)[nH]c1=O (stereo unspecified)	13µM	n	u	9.2µM	n	n
CC[C@@]1([C@@H]2O[C@@H]([C@H]3O[C@@](O)(CO)[C@H](C)C[C@@H]3C)C[C@@H]2C)CC[C@H]([C@]2(C)CC[C@]3(C[C@H](O)[C@@H](C)[C@@H]([C@@H](C)[C@@H](OC)[C@H](C)C(=O)O)O3)O2)O1 (stereo in doubt)	0.231µM	x	x	0.206µM	x	x
Cc1ccc2c(c1)C1CN(C)CCC1N2 (stereo unspecified)	n	x	x	u	x	x
O=C1N[C@@H](Cc2ccccc2)C(=O)N2[C@H]3Nc4ccccc4[C@@]3([C@]34C[C@H]5C(=O)N[C@@H](Cc6ccccc6)C(=O)N5[C@H]3Nc3ccccc34)C[C@@H]12	u	n	u	u	n	n
Cc1nc2cc(C(F)(F)F)ccc2n1C1CCN(Cc2nnnn2CCc2ccccc2)CC1	18µM	u	u	13µM	n	n
c1ccc(C(c2ccccc2)c2cccnc2)cc1	n	n	n	u	n	n
COc1ccc(-n2c(/C=C/c3ccc(O)c(OC)c3)nc3ccccc3c2=O)cc1	21µM	-67	n	26µM	n	n
COc1cc(CNC(=O)CCCC/C=C/C(C)C)ccc1O	11µM!	n	n	8.9µM!	n	n
COC(=O)C1=C(c2ccccc2OCc2ccccc2)C[C@@H]2CC[C@H]1N2C(=O)NCCCOC(C)C	16µM	n	n	u	n	n
NC[C@H](CC(=O)O)c1ccc(Cl)cc1	u	x	x	n	x	x
Oc1cc2c(cc1O)[C@H]1c3ccccc3CN[C@H]1CC2	18µM	x	x	18µM	x	x
CC(C)N1C(=O)/C(=C/C=C/c2ccco2)C(=O)N(Cc2ccco2)C1=O	16.4µM	-106.2	n	14.6µM	n	u
CCCCn1c(O)c(C(CC)=Nc2ccc(OC)cc2OC)c(=O)[nH]c1=O	u	n	n	u	n	n
CCN[C@@H](C)Cc1cccc(C(F)(F)F)c1	n	n	n	n	n	n
CC(C)C[C@H](CN)CC(=O)O	n	x	x	n	x	x
COc1ccc(-c2cc(=NCCC(=O)O)c3cc(C)ccc3o2)cc1	n	-58.1	n	n	n	n
CC(C)C(=O)c1cn(Cc2ccccc2C#N)c2ccccc12	u	n	n	u	n	n
CC12CCC(=O)CC1CCC1C2C(=O)CC2(C)C1CCC2(C)O (stereo unspecified)	n	n	n	n	n	n
SMILES	TDP1 cell CPT	IL-1B inflam inh	TGFb inhibitor	DT40 TDP1 no CPT	HepG2 viability	ASM inhibitor
C[C@H]1CCC/C=C/C2C[C@H](O)C[C@H]2[C@H](O)/C=C/C(=O)O1 (stereo partly specified)	0.251µM	x	x	0.355µM	x	x
COc1ccc(NC(=O)CN2CC=C(c3ccccc3)CC2)cc1S(=O)(=O)N1CCOCC1	n	n	n	u	n	n
C[N+](C)(N)CCOC(=O)C(O)(c1ccccc1)C1CCCCC1 (stereo unspecified)	n	n	n	n	n	n
CCCNC(=O)N1[C@H]2CC[C@@H]1C(C(=O)OC)=C(c1cc3ccccc3o1)C2	16µM	n	u	16µM	n	n
COC(=O)C(O)(c1cn(C)c2ccccc12)C(F)(F)F (stereo unspecified)	n	n	u	n	n	n
Cc1ccc(S(=O)(=O)N2CCCCC2)cc1NC(=O)CN1CC=C(c2ccccc2)CC1	8.2µM	u	n	5.2µM	n	n
Cc1ccc(Cn2nnnc2CN2CCC(n3nnc4cc(C(F)(F)F)ccc43)CC2)cc1	u	u	n	21µM	n	u
Cc1nc2cc(F)ccc2n1C1CCN(Cc2nnnn2CCc2ccccc2)CC1	16µM	u	n	u	n	n
O=C(O)C1CC2(Cl)C(Cl)=C(Cl)C1(Cl)C2(Cl)Cl (stereo unspecified)	n	n	n	n	n	n
FC(F)(F)c1ccc2c(c1)nnn2C1CCN(Cc2nnnn2Cc2ccccc2)CC1	u	u	n	u	n	n
C[n+]1c(-c2ccccc2)sc2ccccc21	1.3µM	n	n	1.03µM	n	n
CC(C)C[C@H](NC(=O)[C@H](Cc1ccccc1)NC(=O)CNC(=O)[C@H](CO)NC(=O)[C@@H](N)Cc1ccc(O)cc1)C(=O)N[C@H](C(=O)O)[C@H](C)O	n[4.12 µM]	x	x	n[4.12 µM]	x	x
Cc1ccc(Cn2cccc(C(=O)Nc3cc([N+](=O)[O-])ccc3C)c2=O)cc1	n	x	n	u	n	x
CC(=Nc1ccc2c(c1)CCC2)c1c(O)n(C2CCCCC2)c(=O)[nH]c1=O	n	n	n	u	n	n
C1=C(c2c[nH]c3ccccc23)CCN(Cc2ccccc2)C1	9.2µM	n	u	4.6µM	n	n
CC(=O)c1cn(Cc2ccccc2C#N)c2ccccc12	2.06µM	n	n	1.03µM	n	n
COc1ccc(-n2c(O)c(C=NCc3ccc4c(c3)OCO4)c(=O)[nH]c2=O)cc1	n	n	n	n	n	n
Cc1cccc(CN2CC=C(c3noc(CCC(=O)Nc4ccc(C)c(F)c4)n3)CC2)c1	16.4µM	x	u	13µM	n	x
COc1ccc(C(=O)CC(c2ccc3c(c2)OCO3)c2c(O)c3ccccc3oc2=O)cc1OC (stereo unspecified)	n	n	n	u	n	x
CC(O)(CS(=O)(=O)c1cccc(C(F)(F)F)c1)C(=O)Nc1cccc(C(F)(F)F)c1 (stereo unspecified)	u	n	n	u	n	n
COc1ccc(C2C(C#N)=C(N)Oc3n[nH]c(C)c32)cc1Cn1cc([N+](=O)[O-])cn1 (stereo unspecified)	u	n	n	u	n	n
COc1ccc(/C=C/C(=O)N2CC3C[C@@H](C2)Cn2c3cccc2=O)cc1OC	n[9.04 µM]	x	x	n[9.04 µM]	x	x
COc1cc(/C=C(/C)[N+](=O)[O-])ccc1OCc1ccccc1Cl	3.3µM	-99	5µM	2.9µM	7.9µM	n
CN1C(=O)/C(=C/c2cccn2-c2ccc3ccccc3c2)C(=O)NC1=S	3.3µM	-117	16µM	5.2µM	n	n
O=C(Nc1ccon1)c1cccn(Cc2cccc(Cl)c2)c1=O	n	x	n	n	n	x
